Common to all, as to conditions: mRNA level, 48 h; actives raise or lower the signal
Read-out in assay [1]: Apoptosis regulator Bcl-2 (Homo sapiens) (UniProt P10415)
The assay is described as follows: LTEA_HepaRG_BCL2: Life Technologies and Expression Analysis (LTEA) Assay for Bcl-2 gene using HepaRG (AID 2283475). An outline of the steps: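 Differentiated human HepaRG cells in serum-free induction medium exposed 48 h, in duplicate, to 8-point half-log series from 100 uM in 0.5% DMSO. BCL2 mRNA by qRT-PCR (TaqMan/Fluidigm), normalized to ACTB, GAPDH, POLR2A; bidirectional fit against DMSO.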

Read-out in assay [2]: Bcl-2 (BID) gene, BID (gene 637)
The assay is described as follows: LTEA_HepaRG_BID: Life Technologies and Expression Analysis (LTEA) Assay for Bcl-2 (BID) gene using HepaRG (AID 2283476). The essentials:
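Gene expression by qRT-PCR in HepaRG cells after 48 h exposure, duplicate wells, eight half-log concentrations topping at 100 uM in 0.5% DMSO. Normalized to ACTB, GAPDH, POLR2A; bidirectional fitting relative to DMSO.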

Read-out in another assay: Caspase-3 (Homo sapiens) (UniProt P42574)
Briefly: LTEA_HepaRG_CASP3: Life Technologies and Expression Analysis (LTEA) Assay for cysteine-aspartic acid protease (CASP3) using HepaRG (AID 2283477). An outline of the steps:
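Differentiated HepaRG cells, plated 48 h, were treated in duplicate in serum-free induction medium for 48 h with eight half-log concentrations up to 100 uM in 0.5% DMSO. CASP3 mRNA measured by qRT-PCR, normalized to ACTB, GAPDH, POLR2A.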

Read-out in assay [3]: Cytochrome P450 (CYP1A2), CYP1A2 (gene 1544)
The assay is described as follows: LTEA_HepaRG_CYP1A2: Life Technologies and Expression Analysis (LTEA) Assay for Cytochrome P450 (CYP1A2) using HepaRG (AID 2283479). The essentials: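 Differentiated human HepaRG cells in serum-free induction medium exposed 48 hours in duplicate to 8 half-log concentrations from 100 uM, 0.5% DMSO. CYP1A2 mRNA quantified by qRT-PCR, normalized to ACTB, GAPDH and POLR2A; bidirectional fitting versus DMSO.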

Read-out in assay [4]: cysteine-aspartic acid protease (CASP8), CASP8 (gene 841)
Briefly: LTEA_HepaRG_CASP8: Life Technologies and Expression Analysis (LTEA) Assay for cysteine-aspartic acid protease (CASP8) using HepaRG (AID 2283480). An outline of the steps:
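HepaRG, 48 h exposure, duplicate wells; 8 conc, half-log from 100 uM, 0.5% DMSO. Serum-free induction medium. CASP8 mRNA by TaqMan qRT-PCR, norm. ACTB/GAPDH/POLR2A; gain/loss fitted vs DMSO.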

Read-out in assay [5]: Cytochrome P450 (CYP2B6), CYP2B6 (gene 1555)
Briefly: LTEA_HepaRG_CYP2B6: Life Technologies and Expression Analysis (LTEA) Assay for Cytochrome P450 (CYP2B6) using HepaRG (AID 2283481). The essentials:
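Differentiated human HepaRG cells in serum-free induction medium, dosed in duplicate for 48 h over 8 half-log concentrations topping at 100 uM (0.5% DMSO). CYP2B6 mRNA measured by TaqMan qRT-PCR, normalized to ACTB, GAPDH, POLR2A; bidirectional fit versus DMSO.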

Read-out in assay [6]: Cytochrome P450 2C19 (Homo sapiens) (UniProt P33261)
The assay is described as follows: LTEA_HepaRG_CYP2C19: Life Technologies and Expression Analysis (LTEA) Assay for CYP2C19 using HepaRG (AID 2283482). The essentials:
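Differentiated HepaRG cells in serum-free induction medium exposed 48 h in duplicate, 8 concentrations from 100 uM by half-log steps in 0.5% DMSO. CYP2C19 mRNA measured by TaqMan qRT-PCR, normalized to ACTB, GAPDH, POLR2A. Bidirectional fit versus DMSO.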

Read-out in a further assay: CYP2C8 (gene 1558)
The assay is described as follows: LTEA_HepaRG_CYP2C8: Life Technologies and Expression Analysis (LTEA) Assay for CYP2C8 using HepaRG (AID 2283483). An outline of the steps:
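CYP2C8 mRNA induction or loss, by qRT-PCR normalized to ACTB/GAPDH/POLR2A, is read in HepaRG cells after 48 h treatment. Concentrations run from 100 uM down in half-log dilutions, with 0.5% DMSO as vehicle and baseline.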

Read-out in another assay: CYP2C9 (gene 1559)
Briefly: LTEA_HepaRG_CYP2C9: Life Technologies and Expression Analysis (LTEA) Assay for CYP2C9 using HepaRG (AID 2283484). An outline of the steps:
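Cells plated 48 h, switched to serum-free induction medium, then treated in duplicate for 48 h at eight concentrations (max 100 uM, 0.5% DMSO). RNA then analysed by qRT-PCR for CYP2C9; curves fitted in both directions relative to DMSO.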

Read-out in the next assay: CYP2E1 (gene 1571)
Briefly: LTEA_HepaRG_CYP2E1: Life Technologies and Expression Analysis (LTEA) Assay for CYP2E1 using HepaRG (AID 2283485). The essentials: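 HepaRG cells, plated 48 h, then exposed 48 h in serum-free induction medium to eight half-log concentrations from 100 uM in 0.5% DMSO, duplicate. CYP2E1 mRNA by qRT-PCR, normalized to ACTB/GAPDH/POLR2A; bidirectional fit versus DMSO.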

Read-out in the next assay: CYP4A11 (gene 1579)
The assay is described as follows: LTEA_HepaRG_CYP4A11: Life Technologies and Expression Analysis (LTEA) Assay for CYP4A11 using HepaRG (AID 2283486). An outline of the steps: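 Differentiated HepaRG cells, 48 h after plating, exposed in duplicate for 48 h to 8 half-log concentrations up to 100 uM in 0.5% DMSO in serum-free induction medium. CYP4A11 mRNA measured by TaqMan qRT-PCR, normalized to ACTB, GAPDH and POLR2A.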

Read-out in assay [7]: Cytochrome P450 3A4 (Homo sapiens) (UniProt P08684)
Briefly: LTEA_HepaRG_CYP3A4: Life Technologies and Expression Analysis (LTEA) Assay for CYP3A4 using HepaRG (AID 2283487). The essentials: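 Differentiated HepaRG cells, plated 48 h, then dosed 48 h in serum-free induction medium with 0.5% DMSO, 8 half-log concentrations up to 100 uM, duplicate. CYP3A4 mRNA by qRT-PCR, normalized to ACTB/GAPDH/POLR2A; bidirectional fit versus DMSO.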

Read-out in assay [8]: DNA damage-inducible transcript 3 (DDIT3), DDIT3 (gene 1649)
The assay is described as follows: LTEA_HepaRG_DDIT3: Life Technologies and Expression Analysis (LTEA) Assay for DNA damage-inducible transcript 3 (DDIT3) using HepaRG (AID 2283488). An outline of the steps: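 HepaRG cells, 48 h after plating, exposed 48 h in serum-free induction medium to 8 half-log concentrations up to 100 uM in 0.5% DMSO, in duplicate. DDIT3 mRNA measured by TaqMan qRT-PCR, normalized to ACTB, GAPDH and POLR2A. Fitted bidirectionally against DMSO.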

Read-out in assay [9]: Pro-epidermal growth factor (Homo sapiens) (UniProt P01133)
The assay is described as follows: LTEA_HepaRG_EGF: Life Technologies and Expression Analysis (LTEA) Assay for Epidermal growth factor (EGF) using HepaRG (AID 2283489). The essentials:
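HepaRG cells (~100,000/well, 48 h pre-culture) exposed in duplicate for 48 h in serum-free induction medium to 8 half-log concentrations up to 100 uM in 0.5% DMSO. EGF mRNA by qRT-PCR, normalized to ACTB/GAPDH/POLR2A; bidirectional fit versus DMSO.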

Read-out in assay [10]: Early growth response protein 1 (EGR1) transcription factor, EGR1 (gene 1958)
Briefly: LTEA_HepaRG_EGR1: Life Technologies and Expression Analysis (LTEA) Assay for Early growth response protein 1 (EGR1) transcription factor using HepaRG (AID 2283490). The essentials:
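Read-out is EGR1 mRNA level by qRT-PCR, normalized to three housekeeping genes and analysed for gain or loss of signal against 0.5% DMSO. Source cells: human HepaRG, treated 48 h at up to 100 uM in half-log dilutions.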

Read-out in assay [11]: Ezrin (EZR), EZR (gene 7430)
Briefly: LTEA_HepaRG_EZR: Life Technologies and Expression Analysis (LTEA) Assay for Ezrin (EZR) using HepaRG (AID 2283491). The essentials: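 EZR transcript levels came from Fluidigm qRT-PCR and were normalized to three housekeeping genes after 48 h chemical exposure of HepaRG cells. Dosing used an 8-point half-log series with a 100 uM top concentration in 0.5% DMSO, tested in duplicate; both directions were fitted versus vehicle.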

Read-out in the next assay: CYP3A5 (gene 1577)
Briefly: LTEA_HepaRG_CYP3A5: Life Technologies and Expression Analysis (LTEA) Assay for CYP3A5 using HepaRG (AID 2283493). The essentials: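 HepaRG cells, plated 48 h then in serum-free induction medium, dosed in duplicate for 48 h with eight half-log concentrations up to 100 uM in 0.5% DMSO. Gene mRNA by Fluidigm TaqMan qRT-PCR, normalized to ACTB, GAPDH, POLR2A.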

Read-out in assay [12]: Fatty Acid-Binding Protein 1 (FABP1), FABP1 (gene 2168)
Briefly: LTEA_HepaRG_FABP1: Life Technologies and Expression Analysis (LTEA) Assay for Fatty Acid-Binding Protein 1 (FABP1) using HepaRG (AID 2283494). An outline of the steps: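 HepaRG, 48 h post-plating switched to serum-free induction medium, then dosed 48 h (duplicate, 8 pts, ≤100 uM, 0.5% DMSO). RNA → Fluidigm TaqMan qRT-PCR, FABP1 normed to ACTB/GAPDH/POLR2A. Bidirectional curve fit vs DMSO.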

Active and inactive are the calls of the source. How the source made its calls: active means hit-call score of the fitted dose curve at least 0.9, where 1 is the maximum; inactive means score below 0.9.

The text below walks through data of PubChem BioAssay (EPA / NIEHS).

Sequence of Cytochrome P450 3A4 (Homo sapiens) (P08684 whole entry, looked up): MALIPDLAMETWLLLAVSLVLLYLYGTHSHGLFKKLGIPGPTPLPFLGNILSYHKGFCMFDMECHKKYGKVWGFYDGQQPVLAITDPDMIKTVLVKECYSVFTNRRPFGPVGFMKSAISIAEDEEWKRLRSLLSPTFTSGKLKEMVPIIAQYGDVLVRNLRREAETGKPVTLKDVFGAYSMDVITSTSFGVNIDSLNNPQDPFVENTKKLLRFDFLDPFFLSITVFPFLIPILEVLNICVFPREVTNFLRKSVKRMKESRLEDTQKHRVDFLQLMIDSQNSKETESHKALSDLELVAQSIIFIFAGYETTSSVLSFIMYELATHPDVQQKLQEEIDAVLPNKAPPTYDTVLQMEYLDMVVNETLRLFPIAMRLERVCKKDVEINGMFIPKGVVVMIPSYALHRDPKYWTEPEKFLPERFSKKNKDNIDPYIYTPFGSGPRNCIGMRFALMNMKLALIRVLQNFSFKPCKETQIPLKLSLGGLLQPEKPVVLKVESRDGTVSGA
Sequence of Caspase-3 (Homo sapiens) (P42574 whole entry, looked up): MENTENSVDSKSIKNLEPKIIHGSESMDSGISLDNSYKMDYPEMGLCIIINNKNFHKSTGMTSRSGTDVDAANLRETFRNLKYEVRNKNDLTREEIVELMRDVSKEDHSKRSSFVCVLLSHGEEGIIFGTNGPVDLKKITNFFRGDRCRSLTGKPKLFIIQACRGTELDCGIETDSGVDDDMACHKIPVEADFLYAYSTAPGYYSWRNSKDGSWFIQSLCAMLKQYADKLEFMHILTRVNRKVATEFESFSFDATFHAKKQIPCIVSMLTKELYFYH
Sequence of Cytochrome P450 2C19 (Homo sapiens) (P33261 whole entry, looked up): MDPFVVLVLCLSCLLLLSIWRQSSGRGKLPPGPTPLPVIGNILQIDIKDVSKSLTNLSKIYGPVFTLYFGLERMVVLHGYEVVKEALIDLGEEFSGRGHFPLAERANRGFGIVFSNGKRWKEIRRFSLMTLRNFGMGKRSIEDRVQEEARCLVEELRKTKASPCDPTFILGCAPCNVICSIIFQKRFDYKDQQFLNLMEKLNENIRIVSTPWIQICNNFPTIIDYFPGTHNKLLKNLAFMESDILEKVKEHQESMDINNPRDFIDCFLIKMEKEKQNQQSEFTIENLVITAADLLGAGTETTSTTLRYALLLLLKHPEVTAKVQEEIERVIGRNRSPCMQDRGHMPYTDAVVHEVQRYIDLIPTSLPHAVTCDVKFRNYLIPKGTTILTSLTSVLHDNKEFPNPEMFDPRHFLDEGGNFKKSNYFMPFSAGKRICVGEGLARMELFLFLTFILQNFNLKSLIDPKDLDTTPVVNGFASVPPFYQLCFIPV
Sequence of Apoptosis regulator Bcl-2 (Homo sapiens) (P10415 whole entry, looked up): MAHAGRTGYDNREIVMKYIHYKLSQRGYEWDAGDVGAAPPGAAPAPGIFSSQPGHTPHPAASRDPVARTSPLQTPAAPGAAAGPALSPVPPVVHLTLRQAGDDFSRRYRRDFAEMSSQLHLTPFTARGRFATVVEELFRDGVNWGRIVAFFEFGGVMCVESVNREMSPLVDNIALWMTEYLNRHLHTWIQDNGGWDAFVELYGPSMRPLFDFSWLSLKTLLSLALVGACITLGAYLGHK

For `CCCCCCCCOC(=O)c1cc(O)c(O)c(O)c1`, the result (in [1]; in [2]; in the assay with Caspase-3 (Homo sapiens); in [4]; in assay [5]; in assay [6]) was inactive. In addition, the outcome (with CYP2C8 (gene 1558); in the assay with CYP2C9 (gene 1559); with CYP2E1 (gene 1571); with CYP4A11 (gene 1579); in [7]; in assay [8]) was inactive. The compound was classed as inactive (in assay [9]; in assay [10]; in [11]; with CYP3A5 (gene 1577); in assay [12]). Also, in [3], the concentration at half-maximal activity (AC50) was 39.5 µM (active).
For `Cc1cc(F)ccc1-c1cc(N2CC[C@@H](O)[C@H]2CO)ncc1N(C)C(=O)C(C)(C)c1cc(C(F)(F)F)cc(C(F)(F)F)c1`, the concentration at half-maximal activity (AC50) in assay [1] is 19.7 µM (active); with Caspase-3 (Homo sapiens), 76.6 µM (active); in [3], 21.1 µM (active); in [5], 22.3 µM (active); in assay [6], 23.7 µM (active); with CYP2C8 (gene 1558), 21.4 µM (active). In addition, the half-maximal activity concentration (AC50) with CYP2E1 (gene 1571) was 10.3 µM (active); in the assay with CYP4A11 (gene 1579) it was 15.7 µM (active); in assay [7], 0.588 µM (active); in assay [8], 71.1 µM (active); in assay [9] it was 5.44 µM (active); in [10], 61.2 µM (active). Also, the figures for the AC50 in assay [11] and in [12] were 20.8 µM (active) and 13.9 µM (active), respectively. In addition, the result (in assay [2]; in assay [4]; with CYP2C9 (gene 1559); with CYP3A5 (gene 1577)) was inactive.
With `c1ccc(C[n+]2cccc3ccccc32)cc1`, the half-maximal activity concentration (AC50) in assay [1] was 35.1 µM (active); in [5], 50 µM (active); in [6] it was 50 µM (active); with CYP2C8 (gene 1558), 30 µM (active); in the assay with CYP2C9 (gene 1559), 31 µM (active); with CYP4A11 (gene 1579), 22.3 µM (active). Moreover, the concentration at half-maximal activity (AC50) in [7] was 33.4 µM (active); in assay [8] it was 30.9 µM (active); in assay [11] it was 14.7 µM (active); in [12], 31.7 µM (active). The compound was classed as inactive (in assay [2]; with Caspase-3 (Homo sapiens); in [3]; in assay [4]; in assay [9]; in [10]). Besides, the outcome with CYP3A5 (gene 1577) was inactive.

Usually AC50 stands for the midpoint of the concentration-response curve, whichever way the signal moves.
